Results reported in the supplement of paper PMC10849652.
The full data set covers some 7,900 targets. This sample favours those with a hit. About 0.6% of all pairs of compound and target were hits.

Key:
Assay in all cases: log2 fold change, soluble protein after heating vs DMSO (PISA); higher = thermal stabilisation; K562 cells, 10 uM, 30 min; active = over 0.2 and 3.5 SD of the protein, either way, in both replicates (recomputed)
bafetinib = compound: Cc1ccc(NC(=O)c2ccc(CN3CC[C@H](N(C)C)C3)c(C(F)(F)F)c2)cc1Nc1nccc(-c2cncnc2)n1 [bafetinib]
Procedure, shortened: (§1)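 For each measurement, 10 μM compound was applied for 30 min to K562 cells at 2×10^6 cells/mL. Aliquots were heated for 3 min across 48°C-58°C, pooled, and extracted in PBS with 0.5% NP-40 at 4°C; the supernatant after 21,000xg for 90 min was soluble protein. This was quantified by TMTpro 16plex LC-MS/MS with channel sums equalised, and thermal stability was reported relative to control samples from duplicates, on a log2 fold-change scale.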

[1] = compound: Cc1cccc(CC(=O)N2CCc3c2ccc(-c2cn(C)c4ncnc(N)c24)c3F)n1
Procedure, shortened: as §1

nilotinib = compound: Cc1cn(-c2cc(NC(=O)c3ccc(C)c(Nc4nccc(-c5cccnc5)n4)c3)cc(C(F)(F)F)c2)cn1 [nilotinib]
Procedure, shortened: as §1

[2] = compound: Cc1nc(Nc2n[nH]c3c2CN(C(=O)N[C@H](CN(C)C)c2ccccc2)C3(C)C)c2sccc2n1
Procedure, shortened: as §1

dasatinib = compound: Cc1nc(Nc2ncc(C(=O)Nc3c(C)cccc3Cl)s2)cc(N2CCN(CCO)CC2)n1 [dasatinib]
Procedure, shortened: as §1

[3] = compound: Cc1ncc(-c2ccnc(Nc3ccc(S(C)(=O)=O)cc3)n2)n1C(C)C
Procedure, shortened: as §1

[4] = compound: Cn1cc(-c2ccc3c(c2)CCN3C(=O)Cc2cccc(C(F)(F)F)c2)c2c(N)ncnc21
Procedure, shortened: as §1

[5] = compound: Cn1cc(-c2ccc3nnc(C(F)(F)c4ccc5ncccc5c4)n3n2)cn1
Procedure, shortened: as §1

tipifarnib = compound: Cn1cncc1[C@@](N)(c1ccc(Cl)cc1)c1ccc2c(c1)c(-c1cccc(Cl)c1)cc(=O)n2C [tipifarnib]
Procedure, shortened: as §1

mubritinib = compound: FC(F)(F)c1ccc(/C=C/c2nc(COc3ccc(CCCCn4ccnn4)cc3)co2)cc1 [mubritinib]
Procedure, shortened: as §1

[6] = compound: NC(=O)Nc1cc(-c2cccc(F)c2)sc1C(=O)N[C@H]1CCCNC1
Procedure, shortened: as §1

[7] = compound: NC(=O)c1cnc(N[C@@H]2CCCC[C@@H]2N)nc1Nc1cccc(-n2nccn2)c1
Procedure, shortened: as §1

[8] = compound: NC1(c2ccc(-c3nc4ccn5c(=O)[nH]nc5c4cc3-c3ccccc3)cc2)CCC1
Procedure, shortened: as §1

[9] = compound: NCC(=O)Nc1ccc(-n2nc(C(F)(F)F)cc2-c2ccc3c(ccc4ccccc43)c2)cc1
Procedure, shortened: as §1

entinostat = compound: Nc1ccccc1NC(=O)c1ccc(CNC(=O)OCc2cccnc2)cc1 [entinostat]
Procedure, shortened: as §1

vorinostat = compound: O=C(CCCCCCC(=O)Nc1ccccc1)NO [vorinostat]
Procedure, shortened: as §1

citarinostat = compound: O=C(CCCCCCNC(=O)c1cnc(N(c2ccccc2)c2ccccc2Cl)nc1)NO [citarinostat]
Procedure, shortened: as §1

silmitasertib = compound: O=C(O)c1ccc2c(c1)nc(Nc1cccc(Cl)c1)c1ccncc12 [silmitasertib]
Procedure, shortened: as §1

[10] = compound: O=C1NC(=O)C(c2cnc3ccccn23)=C1c1cn2c3c(cc(F)cc13)CN(C(=O)N1CCCCC1)CC2
Procedure, shortened: as §1

[11] = compound: c1cc(OCCN2CCCCC2)cc(-c2n[nH]c3ccc(-c4nnc[nH]4)cc23)c1
Procedure, shortened: as §1

Measured: log2 fold change

RPP25L (UniProt Q8N5L8)
Chain of UniProt Q8N5L8 (Q8N5L8 whole entry, looked up): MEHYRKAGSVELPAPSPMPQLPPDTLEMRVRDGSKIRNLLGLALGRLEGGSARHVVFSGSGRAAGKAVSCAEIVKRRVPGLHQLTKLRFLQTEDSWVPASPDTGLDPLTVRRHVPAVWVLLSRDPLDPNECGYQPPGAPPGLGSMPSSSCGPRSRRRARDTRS
inactive: bafetinib 0.143 | [1] -0.04 | nilotinib 0.044 | [2] -0.087 | dasatinib 0.09 | [3] -0.031 | [4] -0.058 | [5] 0.004 | tipifarnib 0.044 | mubritinib -0.004 | [6] 0.003 | [7] -0.052 | [8] -0.012 | [9] -0.032 | entinostat -0.001 | vorinostat -0.014 | citarinostat -0.08 | silmitasertib 0.073 | [10] 0.183 | [11] -0.075

SH3GL1 (UniProt Q99961)
Chain of UniProt Q99961 (Q99961 whole entry, looked up): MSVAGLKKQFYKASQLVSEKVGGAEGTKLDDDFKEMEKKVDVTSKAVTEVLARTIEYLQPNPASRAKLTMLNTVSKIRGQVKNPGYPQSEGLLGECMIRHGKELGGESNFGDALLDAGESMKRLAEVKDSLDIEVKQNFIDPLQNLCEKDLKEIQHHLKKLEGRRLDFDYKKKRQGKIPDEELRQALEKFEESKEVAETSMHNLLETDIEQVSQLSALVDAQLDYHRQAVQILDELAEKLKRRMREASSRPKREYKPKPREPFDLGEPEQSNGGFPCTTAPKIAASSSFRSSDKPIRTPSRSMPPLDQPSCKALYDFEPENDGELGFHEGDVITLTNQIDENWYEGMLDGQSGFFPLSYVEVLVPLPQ
inactive: bafetinib -0.018 | [1] 0.069 | nilotinib -0.084 | [2] -0.18 | dasatinib -0.262 | [3] -0.014 | [4] 0.055 | [5] 0.02 | tipifarnib -0.114 | mubritinib 0.122 | [6] -0.049 | [7] -0.088 | [8] -0.106 | [9] -0.032 | entinostat 0.143 | vorinostat 0.082 | citarinostat 0.068 | silmitasertib 0.028 | [10] 0.006 | [11] -0.041

RABGAP1L isoform 3 (UniProt Q5R372)
inactive: bafetinib -0.045 | [1] 0.024 | nilotinib -0.031 | [2] -0.001 | dasatinib -0.038 | [3] -0.037 | [4] -0.005 | [5] 0.013 | tipifarnib 0.016 | mubritinib -0.001 | [6] -0.012 | [7] -0.012 | [8] -0.05 | [9] 0.036 | entinostat 0.016 | vorinostat 0.025 | citarinostat 0.06 | silmitasertib 0.019 | [10] 0.073 | [11] -0.011

SCPEP1 (UniProt Q9HB40)
Chain of UniProt Q9HB40 (Q9HB40 whole entry, looked up): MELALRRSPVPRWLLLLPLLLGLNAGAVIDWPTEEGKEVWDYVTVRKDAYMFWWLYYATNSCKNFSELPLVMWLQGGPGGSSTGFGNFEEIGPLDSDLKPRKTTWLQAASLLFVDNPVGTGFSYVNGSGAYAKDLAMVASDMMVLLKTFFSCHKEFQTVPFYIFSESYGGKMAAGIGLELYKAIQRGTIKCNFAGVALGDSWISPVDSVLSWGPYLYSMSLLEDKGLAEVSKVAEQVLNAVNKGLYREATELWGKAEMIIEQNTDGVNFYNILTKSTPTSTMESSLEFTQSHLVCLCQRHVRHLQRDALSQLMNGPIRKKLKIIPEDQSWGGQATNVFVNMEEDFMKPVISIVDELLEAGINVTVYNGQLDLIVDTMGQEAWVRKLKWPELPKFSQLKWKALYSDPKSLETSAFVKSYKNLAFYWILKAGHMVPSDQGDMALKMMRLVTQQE
inactive: [1] -0.013 | nilotinib 0.028 | [2] -0.006 | dasatinib -0.007 | [3] -0.004 | [4] 0.023 | [5] 0.034 | tipifarnib 0.026 | mubritinib 0.04 | [6] 0.036 | [7] 0.001 | [9] 0.008 | entinostat 0.023 | vorinostat -0.037 | citarinostat -0.043 | silmitasertib 0.003 | [10] 0.024 | [11] 0.022
active: bafetinib -0.499 | [8] -0.314

SENP6 (UniProt Q9GZR1)
Chain of UniProt Q9GZR1 (Q9GZR1 whole entry, looked up): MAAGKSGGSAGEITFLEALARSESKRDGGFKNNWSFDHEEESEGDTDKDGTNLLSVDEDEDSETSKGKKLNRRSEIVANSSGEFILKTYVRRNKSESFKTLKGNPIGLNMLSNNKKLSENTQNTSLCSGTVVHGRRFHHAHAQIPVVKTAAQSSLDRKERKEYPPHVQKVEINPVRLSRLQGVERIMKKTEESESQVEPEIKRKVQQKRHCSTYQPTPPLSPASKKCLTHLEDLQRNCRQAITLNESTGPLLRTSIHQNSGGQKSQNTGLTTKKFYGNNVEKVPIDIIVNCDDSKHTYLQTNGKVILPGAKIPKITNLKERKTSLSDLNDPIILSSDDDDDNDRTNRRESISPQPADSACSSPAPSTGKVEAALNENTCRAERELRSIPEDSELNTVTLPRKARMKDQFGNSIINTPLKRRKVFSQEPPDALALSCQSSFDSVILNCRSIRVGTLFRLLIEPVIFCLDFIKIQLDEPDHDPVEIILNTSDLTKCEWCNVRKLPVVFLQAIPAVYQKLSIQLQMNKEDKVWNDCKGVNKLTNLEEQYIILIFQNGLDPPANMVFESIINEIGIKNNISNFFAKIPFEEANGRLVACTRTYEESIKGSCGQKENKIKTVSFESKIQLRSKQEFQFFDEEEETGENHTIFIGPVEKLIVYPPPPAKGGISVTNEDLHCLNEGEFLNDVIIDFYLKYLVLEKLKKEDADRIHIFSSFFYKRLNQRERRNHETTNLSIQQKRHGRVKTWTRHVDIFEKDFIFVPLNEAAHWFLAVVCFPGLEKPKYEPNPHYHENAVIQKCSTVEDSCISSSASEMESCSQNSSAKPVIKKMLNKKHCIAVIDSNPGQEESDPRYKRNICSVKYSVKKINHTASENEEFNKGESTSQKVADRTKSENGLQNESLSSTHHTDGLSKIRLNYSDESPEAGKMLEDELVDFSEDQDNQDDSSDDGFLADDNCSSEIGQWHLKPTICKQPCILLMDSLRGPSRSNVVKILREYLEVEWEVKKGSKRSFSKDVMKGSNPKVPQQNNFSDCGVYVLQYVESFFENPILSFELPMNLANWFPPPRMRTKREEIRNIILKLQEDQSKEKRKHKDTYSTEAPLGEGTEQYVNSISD
inactive: bafetinib 0.015 | [1] -0.015 | nilotinib 0.007 | [2] -0.038 | dasatinib -0.028 | [3] 0.063 | [4] 0.046 | [5] -0.013 | tipifarnib 0.025 | mubritinib 0.053 | [6] 0.011 | [7] -0.009 | [8] -0.073 | [9] -0.023 | entinostat -0.019 | vorinostat -0.021 | citarinostat 0.04 | silmitasertib -0.118 | [10] 0.027 | [11] -0.049

RNPS1 (UniProt Q15287)
Chain of UniProt Q15287 (Q15287 whole entry, looked up): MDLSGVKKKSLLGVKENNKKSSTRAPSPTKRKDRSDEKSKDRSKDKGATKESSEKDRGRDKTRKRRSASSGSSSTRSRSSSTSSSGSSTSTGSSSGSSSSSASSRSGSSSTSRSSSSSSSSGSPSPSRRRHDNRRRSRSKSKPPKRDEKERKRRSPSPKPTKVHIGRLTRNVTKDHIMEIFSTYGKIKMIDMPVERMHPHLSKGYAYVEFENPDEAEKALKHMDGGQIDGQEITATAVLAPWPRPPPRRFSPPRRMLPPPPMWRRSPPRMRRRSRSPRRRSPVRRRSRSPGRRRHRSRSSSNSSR
active: [2] -0.62
inactive: bafetinib -0.073 | [1] -0.032 | nilotinib -0.035 | dasatinib -0.007 | [3] -0.12 | [4] -0.037 | [5] 0.011 | tipifarnib -0.084 | mubritinib 0.003 | [6] -0.019 | [7] -0.39 | [8] 0.097 | [9] 0.031 | entinostat -0.06 | vorinostat 0.024 | citarinostat 0.038 | silmitasertib -0.111 | [10] -0.018 | [11] -0.146

SCAMP2 (UniProt O15127)
Chain of UniProt O15127 (O15127 whole entry, looked up): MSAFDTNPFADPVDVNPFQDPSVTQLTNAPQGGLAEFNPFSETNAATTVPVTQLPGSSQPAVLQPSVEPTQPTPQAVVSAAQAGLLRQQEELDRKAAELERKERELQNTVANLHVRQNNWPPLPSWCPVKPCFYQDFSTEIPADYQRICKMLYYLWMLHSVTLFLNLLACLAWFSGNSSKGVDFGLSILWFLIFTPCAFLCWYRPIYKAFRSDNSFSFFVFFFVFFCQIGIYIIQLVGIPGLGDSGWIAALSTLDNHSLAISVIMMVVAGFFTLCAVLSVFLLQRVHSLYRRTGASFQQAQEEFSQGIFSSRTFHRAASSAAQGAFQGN
inactive: bafetinib -0.113 | [1] -0.125 | nilotinib 0.084 | [2] -0.107 | dasatinib -0.027 | [3] 0.058 | [4] 0.11 | [5] 0.062 | tipifarnib -0.061 | mubritinib 0.046 | [6] -0.007 | [7] 0.168 | [8] 0.001 | [9] 0.029 | entinostat -0.001 | vorinostat -0.027 | citarinostat 0.189 | silmitasertib -0.002 | [10] 0.109 | [11] -0.065
